# Assay results from PubChem BioAssay.
# “And” between values parts separate entries of the source, which are not always exact repeats. Equal entries are not always repeated. Results filed as inconclusive are left out. The source made the active and inactive calls. Unless noted, no stated cut-off is given here; in the data, active means inhibition above about 80%; inactive means the rest.
# Assays:
# [1] = viability loss in pontine glioma line – cell-based, SU-DIPG-XIII, MIPE5.0, CellTiter-Glo, qHTS, dose response (AID 1347064; cut-off not given, nearly all actives have AC50 up to about 23 µM;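 on AC50: cells exposed to compound for 48 hours before the viability read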); details: CellTiter-Glo ATP luminescence
# [2] = viability loss in pontine glioma line – cell-based, SU-DIPG-XXV, MIPE5.0, CellTiter-Glo, qHTS, dose response (AID 1347065; cut-off not given, nearly all actives have AC50 up to about 26 µM;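 further: cells exposed to compound for 48 hours before ATP readout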); details: CellTiter-Glo ATP luminescence
# [3] = growth inhibition of DIPG cells – cell-based, MIPE5.0 library, qHTS (AID 1347068; cut-off not given, nearly all actives have IC50 up to about 30 µM); details: SU-DIPG-XXV viability
# [4] = JHH-DIPG-1 glioma cell viability, MIPE5.0 library, CellTiter-Glo luminescence, qHTS (AID 1347067; cut-off not given, nearly all actives have AC50 up to about 26 µM;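 further: cells exposed to compound for 48 hours before readout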); details: JHH-DIPG-1 glioma viability, CellTiter-Glo ATP luminescence
# [5] = viability loss with induced miR-34 in A549 – imaging, A549 dox-inducible miR-34, nuclei and caspase counts, primary screen (AID 1347080;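 active means compounds whose cell count with miR-34 switched on is under 0.7 times the count with it off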); details: A549 miR-34 inducible, Hoechst nuclei count, 48 h
# [6] = MELAS cybrid and Rieske KO viability enhancers – cell-based, MELAS cybrids, Rieske KO mouse fibroblasts, CellTiter-Glo, primary screen (AID 1508586;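 active means mean z-score across replicates of 1.96 or higher in either the MELAS or the Rieske mutant cell line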;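 further: z relative to plate mean and SD of compound and empty wells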); details: low glucose
# [7] = galactose survival enhancers in mitochondrial complex I cybrids – cell-based, galactose medium, ATP luminescence, primary screen (AID 1645843;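 active means z-score of at least 1.8 in each of two replicates, scored against plate mean and spread of sample wells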;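 further: positive z means more ATP and so rescue of galactose-driven cybrid death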); details: complex I mutant cybrid cells, 72 h, stronger effect = higher value
# [8] = growth inhibition, single agent or in combination, cell-based, chromothripsis tumors, cisplatin or BGB combos (AID 1671449); details: LFS_MB_P medulloblastoma cells;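 further: cells exposed for 96 hours; 0% = vehicle DMSO and 100% = killing by high DMSO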
# [9] = growth inhibition, single agent and combos, cell-based, chromothripsis tumors, cisplatin or BGB combos (AID 1671450); details: HDN33 neuroblastoma cells, stronger effect = higher value;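 further: cells exposed to compound for four days; 0% = vehicle DMSO and 100% = cell killing by high DMSO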
# [10] = growth inhibition, single agents and combos, ICB984, cell-based, cisplatin or BGB combos, synergistic combos for chromothripsis tumors (AID 1671451; call rule not given here;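 further: cells exposed for 96 hours before readout; 0% = vehicle DMSO and 100% = killing by high DMSO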); details: ICB984 medulloblastoma cells, drug combinations, stronger effect = higher value
# [11] = growth inhibition, single agents and combos, LFS_MB_1R, cell-based, cisplatin or BGB combos, synergistic combos for chromothripsis tumors (AID 1671452); details: LFS_MB_1R medulloblastoma cells, stronger effect = higher value;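 further: cells exposed for 96 hours before readout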
# [12] = growth inhibition, single agents and combos, HTB85, cell-based, BGB or cisplatin IC20 combos, synergistic combos for chromothripsis tumors (AID 1671453); details: HTB85 osteosarcoma cells, drug combinations, stronger effect = higher value;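 further: cells exposed for 96 hours before readout; 0% = vehicle DMSO and 100% = high DMSO killing control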
# [13] = growth inhibition, single agents and combos, CRL2098, cell-based, BGB or cisplatin IC20 combos, synergistic combos for chromothripsis tumors (AID 1671454); details: CRL2098 osteosarcoma cells, drug combinations, stronger effect = higher value;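 further: cells exposed for 96 h before readout; 0% = vehicle DMSO and 100% = killing by high DMSO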
# [14] = growth inhibition, single agents and combos, HD-MB03, cell-based, BGB or cisplatin IC20 combos, synergistic combos for chromothripsis tumors (AID 1671455; in the data active means inhibition above about 83%;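 further: 0% = vehicle DMSO and 100% = high DMSO as cytotoxic control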); details: HD-MB03 medulloblastoma cells, stronger effect = higher value
# [15] = growth inhibition, single agents and combos, UWB1.289, cell-based, BGB or cisplatin combos, synergistic combos for chromothripsis tumors (AID 1671456); details: UWB1.289 ovarian carcinoma cells, stronger effect = higher value;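 further: cells exposed to compound for four days; 0% = vehicle DMSO and 100% = killing by high DMSO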
# [16] = growth inhibition, single agents and combos, LFS_MB_2R, cell-based, cisplatin combos, synergistic combos for chromothripsis tumors (AID 1671457); details: LFS_MB_2R medulloblastoma cells, stronger effect = higher value;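 further: cells exposed to compound for four days before readout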
# [17] = growth inhibition, MDA-MB-436, cell-based, BGB or cisplatin combos, synergistic combos for chromothripsis tumors (AID 1671458; call rule not given here;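 further: cells exposed for 96 hours; 0% = vehicle DMSO and 100% = killing by high DMSO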); details: MDA-MB-436 breast carcinoma growth inhibition, drug combinations, stronger effect = higher value
# [18] = UWB1.289_BRCA1 ovarian cancer growth, cell-based, BGB or cisplatin combinations (AID 1671459); details: UWB1.289 BRCA1 ovarian carcinoma, drug combinations, stronger effect = higher value
# [19] = drug combination toxicity in non-malignant astrocytes – cell-based, BGB or cisplatin IC20 combos, cytotoxicity control for chromothriptic childhood tumor combination screen (AID 1671460); details: Human astrocytes, viability inhibition, drug combinations, at 0.5 µM, stronger effect = higher value;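 further: cells exposed to compounds for 96 hours before viability readout; 0% = vehicle and 100% = killing control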
# [20] = BT084 cell growth, single and combined drugs, ICGC_MB145, cisplatin and BGB IC40 combos (AID 1671461); details: BT084 medulloblastoma cells, drug combinations, stronger effect = higher value;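 further: cells exposed to drugs for 96 hours; 0% = vehicle DMSO and 100% = high DMSO full killing control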
# [21] = RCMB18 cell growth, single agent and combined, cisplatin and BGB IC40 combos (AID 1671462); details: RCMB18 medulloblastoma cells, stronger effect = higher value;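 further: cells exposed to compound for four days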
# [22] = CRL1545 cell growth, single agent and combined, cisplatin and BGB IC20 combos (AID 1671464); details: CRL1545 osteosarcoma cells, stronger effect = higher value;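 further: cells exposed to compound for 96 hours before readout; 0% = vehicle DMSO and 100% = high DMSO killing control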
# [23] = stronger effect = lower value, cell number ratio, induced over uninduced
# [24] = measured here: relative caspase fold change +Dox/-Dox
# [25] = measured here: total cells with miR-34 induction, stronger effect = lower value
# [26] = measured here: total cells without miR-34 induction
# [27] = MELAS cybrid survival, CellTiter-Glo 48 h, stronger effect = higher value
# [28] = Rieske KO mouse fibroblast survival, CellTiter-Glo 72 h
# [29] = measured here: combination with BGB IC40, at 0.05 µM
# [30] = measured here: with BGB IC20 combination, at 0.5 µM
# [31] = measured here: with cisplatin IC20 combination, at 0.5 µM
# [32] = measured here: combination with cisplatin, at 0.5 µM
# [33] = measured here: combination with cisplatin, at 5 µM
structure (smiles),measurement,setting,value
Cc1cc(C)cc(Oc2ccc(CNC(=O)[C@H](C)N)cc2C)c1,AC50,[1],26.3 µM (active)
same,AC50,[2],18.6 µM (active)
same,outcome,[3],inactive
Cc1nnc(C(C)C)n1C1CC2CCC(C1)N2CCC(NC(=O)C1CCC(F)(F)CC1)c1ccccc1 (configuration not stated),outcome,[1],inactive
same,outcome,[2],inactive
same,outcome,[4],inactive
same,outcome,[3],inactive
same,fold change,[5]; [23],0.913 (inactive) and 0.876 (inactive)
same,fold change,[5]; [24],0.655 and 0.632
same,cell count,[5]; [25],8280 and 7990
same,cell count,[5]; [26],9060 and 9120
same,z-score,[6]; [27],0.322 (inactive) and -0.218 (inactive)
same,z-score,[6]; [28],-0.412 and -0.846
same,z-score,[7],0.505 (inactive)
COC1CCN(C(=O)c2cc(Cc3n[nH]c(=O)c4ccccc34)ccc2F)CC1,outcome,[1],inactive
same,outcome,[2],inactive
same,outcome,[4],inactive
same,outcome,[3],inactive
same,fold change,[5]; [23],0.934 (inactive)
same,fold change,[5]; [24],0.846
same,cell count,[5]; [25],6330
same,cell count,[5]; [26],6780
same,z-score,[6]; [27],-0.18 (inactive)
same,z-score,[6]; [28],-0.126
same,inhibition,"[8]; at 0.5 µM, stronger effect = higher value",-12.1% (inactive) and -16.1% (inactive)
same,inhibition,"[8]; measured here: combination with BGB IC20, at 0.005 µM",-30.7% and -15.3%
same,inhibition,"[8]; measured here: combination with BGB IC40, at 0.005 µM",-38.1% and -33.1%
same,inhibition,[8]; [29],-30.5% and -42.3%
same,inhibition,"[8]; measured here: combination with cisplatin, at 0.5 µM, stronger effect = higher value",-37.8% and -19.2%
same,inhibition,"[8]; measured here: combination with cisplatin, at 5 µM, stronger effect = higher value",-40.5% and -57.1%
same,inhibition,"[9]; BGB combo, at 5 µM",-13.6% and 13.4%
same,inhibition,[9]; at 0.5 µM,-10.1% (inactive) and -7.74% (inactive)
same,inhibition,"[9]; cisplatin combo, at 5 µM",23.9% and 26%
same,inhibition,[9]; [30],-20.4% and -10.8%
same,inhibition,[9]; [31],5.53% and -9.06%
same,inhibition,"[9]; single agent, at 5 µM",14.4% and 38.9%
same,inhibition,"[10]; BGB IC20 combo, at 0.005 µM",-4.23% and -19.5%
same,inhibition,"[10]; BGB IC40 combo, at 0.005 µM",-0.687% and -29.1%
same,inhibition,"[10]; BGB IC40 combo, at 0.05 µM",-13.2% and -21.3%
same,inhibition,[10]; at 0.5 µM,-24.6% (inactive) and -24.2% (inactive)
same,inhibition,"[10]; cisplatin combo, at 0.05 µM",-19% and -25.6%
same,inhibition,"[10]; cisplatin combo, at 0.5 µM",-40.6% and -12.4%
same,inhibition,"[10]; cisplatin combo, at 5 µM",-8.06% and -25.7%
same,inhibition,"[10]; measured here: 5 uM single agent, at 5 µM",0.595% and -12.2%
same,inhibition,[11]; at 0.5 µM,-26.2% (inactive) and -13.9% (inactive)
same,inhibition,[11]; [29],-15.2% and -8.03%
same,inhibition,[11]; [32],-30.2% and -13%
same,inhibition,[11]; [33],-19.4% and -3.56%
same,inhibition,[12]; at 0.5 µM,-11.4% (inactive) and 6.36% (inactive)
same,inhibition,"[12]; measured here: with BGB IC20, at 0.5 µM",-12.2% and -3.86%
same,inhibition,"[12]; measured here: with BGB IC20, at 5 µM",12.4% and 5.4%
same,inhibition,"[12]; measured here: with cisplatin IC20, at 0.5 µM",-10.7% and 2.43%
same,inhibition,"[12]; measured here: with cisplatin IC20, at 5 µM",15.8% and -12.3%
same,inhibition,"[12]; single agent, at 5 µM",16.7% and 8.18%
same,inhibition,[13]; at 0.5 µM,-48.1% (inactive) and -65.8% (inactive)
same,inhibition,"[13]; measured here: combination with BGB at IC20, at 0.5 µM",-70.3% and -24.2%
same,inhibition,"[13]; measured here: combination with cisplatin at IC20, at 0.5 µM",-35.2% and -114%
same,inhibition,[14]; at 0.5 µM,-3.93% (inactive) and -2.04% (inactive)
same,inhibition,"[14]; measured here: combo with BGB at IC20, at 0.5 µM",-9.33% and -8.78%
same,inhibition,"[14]; measured here: combo with cisplatin at IC20, at 0.5 µM",4.14% and 1.92%
same,inhibition,[15]; at 0.5 µM,-6.03% (inactive) and 1.25% (inactive)
same,inhibition,"[15]; measured here: inhibition with BGB combination, at 0.05 µM",-33.1% and -12.4%
same,inhibition,"[15]; measured here: inhibition with cisplatin combination, at 0.05 µM",-15.7% and -19.5%
same,inhibition,[16]; at 0.5 µM,-18.3% (inactive) and -16.9% (inactive)
same,inhibition,[16]; [32],-12.3% and -23.2%
same,inhibition,[16]; [33],-8.19% and -16.7%
same,inhibition,[17]; at 0.5 µM,-6.48% (inactive) and 5.83% (inactive)
same,inhibition,"[17]; measured here: BGB combination, at 0.5 µM",-20.6% and -13.1%
same,inhibition,"[17]; measured here: BGB combination, at 5 µM",-22% and -12.5%
same,inhibition,"[17]; measured here: cisplatin combination, at 0.5 µM",-7.18% and 13.4%
same,inhibition,"[17]; measured here: cisplatin combination, at 5 µM",19.7% and 25.3%
same,inhibition,"[18]; BGB combination, concentration series, at 5 µM",-17.2% and 8.15%
same,inhibition,[18]; at 0.5 µM,-15.2% (inactive) and 1.82% (inactive)
same,inhibition,"[18]; cisplatin combination, concentration series, at 5 µM",1.96% and 12.2%
same,inhibition,[19],-2.67% (inactive) and 18.6% (inactive)
same,inhibition,[19]; measured here: combo with BGB IC20,-0.687% and 1.82%
same,inhibition,[19]; measured here: combo with cisplatin IC20,-3.5% and 25%
same,inhibition,[20]; at 0.5 µM,-21.1% (inactive) and -16.8% (inactive)
same,inhibition,"[20]; cisplatin combination, at 0.5 µM",-20.5% and -64%
same,inhibition,"[20]; cisplatin combination, at 5 µM",-29.9% and -19.1%
same,inhibition,"[20]; measured here: BGB IC40 combination 0.05 uM, at 0.05 µM",-40% and -3%
same,inhibition,"[20]; single agent, at 5 µM",-18% and 3.41%
same,inhibition,[21]; at 0.5 µM,-19.3% (inactive) and -19.5% (inactive)
same,inhibition,"[21]; cisplatin combo, at 5 µM",-5.98% and -18.2%
same,inhibition,"[21]; measured here: BGB IC40 combination, at 0.05 µM",-15.8% and -4.12%
same,inhibition,[21]; [32],-25.7% and -45.6%
same,inhibition,"[21]; single agent, at 5 µM",-29.2% and -17.7%
same,inhibition,[22]; at 0.5 µM,8.49% (inactive) and 7.34% (inactive)
same,inhibition,[22]; [30],-9.33% and -2.37%
same,inhibition,[22]; [31],16.1% and 10.8%
same,inhibition,"[22]; single agent, at 0.05 µM",5.73% and -15.4%
same,inhibition,"[22]; single agent, at 5 µM",42.8% and 34.1%
